Screen size: about 5,500 compounds; about 2,000 (36%) were called active. Not shown: some 18% with an inconclusive outcome. Some of the results follow. A number with no mark means an inactive call. No stated cut-off is given here; in the data, active means normalized growth mostly below about 0.91 (no sharp cut-off); inconclusive means no clear call, values can overlap the other calls; inactive means mostly above about 0.92.
Assay: chemical genetic growth profiling, strain panel (AID 1159580);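 further: tested at 20 µM; growth read once vehicle control cultures reached saturation at 30 °C; 1 = growth at the plate median or of vehicle wells; lower values mean less growth of the strain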
Conditions: S. cerevisiae deletion strains, growth OD
[1] = locus YAR019C, strain CDC15, hits give low values
[2] = locus YBL105C, strain PKC1, hits give low values
[3] = locus YBR135W, strain CKS1, hits give low values
[4] = locus YBR136W, strain MEC1, hits give low values
[5] = locus YBR160W, strain CDC28, hits give low values
[6] = locus YDL017W, strain CDC7, hits give low values
[7] = locus YDL028C, strain MPS1, hits give low values
[8] = locus YDL101C, strain DUN1, hits give low values
[9] = locus YDL108W, strain KIN28, hits give low values
[10] = locus YDL132W, strain cdc53, hits give low values
[11] = locus YDL214C, strain PRR2, hits give low values
[12] = locus YDR052C, strain DBF4, hits give low values
[13] = locus YDR054C, strain cdc34, hits give low values
[14] = locus YDR226W, strain ADK1, hits give low values
[15] = locus YDR477W, strain SNF1, hits give low values
[16] = locus YER123W, strain YCK3, hits give low values
[17] = locus YER133W, strain GLC7, hits give low values
[18] = locus YFL009W, strain cdc4, hits give low values
[19] = locus YFL029C, strain CAK1, hits give low values
[20] = locus YFR003C, strain YPI1, hits give low values
[21] = locus YFR019W, strain FAB1, hits give low values
[22] = locus YFR028C, strain CDC14, hits give low values
[23] = locus YGR040W, strain KSS1, hits give low values
[24] = locus YGR052W, strain FMP48, hits give low values
[25] = locus YGR092W, strain DBF2, hits give low values
[26] = locus YHR030C, strain SLT2, hits give low values
[27] = locus YHR079C, strain IRE1, hits give low values
[28] = locus YHR082C, strain KSP1, hits give low values
[29] = locus YHR205W, strain SCH9, hits give low values
[30] = locus YIL147C, strain SLN1, hits give low values
[31] = locus YJL095W, strain BCK1, hits give low values
[32] = locus YJL128C, strain PBS2, hits give low values
[33] = locus YJL157C, strain FAR1, hits give low values
[34] = locus YJR016C, strain ILV3, hits give low values
[35] = locus YJR066W, strain TOR1 (second series), hits give low values
[36] = locus YJR066W, strain TOR1, hits give low values
[37] = locus YKL048C, strain ELM1, hits give low values
[38] = locus YKL067W, strain YNK1, hits give low values
[39] = locus YKL101W, strain HSL1, hits give low values
[40] = locus YKL193C, strain SDS22, hits give low values
[41] = locus YKL203C, strain TOR2, hits give low values
[42] = locus YLR113W, strain HOG1, hits give low values
[43] = locus YLR133W, strain CKI1, hits give low values
[44] = locus YLR403W, strain SFP1, hits give low values
[45] = locus YML070W, strain DAK1, hits give low values
[46] = locus YMR001C, strain CDC5, hits give low values
[47] = locus YMR205C, strain PFK2 (second series), hits give low values
[48] = locus YMR277W, strain FCP1, hits give low values
[49] = locus YNL006W, strain LST8, hits give low values
[50] = locus YNL020C, strain ARK1, hits give low values
[51] = locus YNL161W, strain CBK1, hits give low values
[52] = locus YNL183C, strain NPR1, hits give low values
[53] = locus YNL207W, strain RIO2, hits give low values
[54] = locus YNL222W, strain SSU72, hits give low values
[55] = locus YNL307C, strain MCK1 (second series), hits give low values
[56] = locus YOL078W, strain AVO1, hits give low values
[57] = locus YOL136C, strain PFK27, hits give low values
[58] = locus YOR061W, strain CKA2, hits give low values
[59] = locus YOR119C, strain RIO1, hits give low values
[60] = locus YOR231W, strain MKK1, hits give low values
[61] = locus YOR329C, strain SCD5, hits give low values
[62] = locus YPL031C, strain PHO85, hits give low values
[63] = locus YPL153C, strain RAD53, hits give low values
[64] = locus YPL204W, strain HRR25, hits give low values
[65] = locus YPL209C, strain IPL1, hits give low values
[66] = locus YPL256C, strain CLN2, hits give low values
[67] = locus YPR025C, strain CCL1, hits give low values
[68] = locus YPR106W, strain ISR1, hits give low values
[69] = locus YPR111W, strain DBF20, hits give low values
[70] = strain NNK1, hits give low values
[71] = strain TSCII, hits give low values

`O=C1/C(=C/c2c[nH]c3ccccc23)CSc2ccccc21` gave a normalized growth [1] of 0.989, a normalized growth [2] of 0.975 and a normalized growth [3] of 0.981. For the same compound, the normalized growth [4] was 0.966, the normalized growth [5] was 0.99 and the normalized growth [6] was 0.983. For the same compound, the normalized growth [7] was 0.979, the normalized growth [8] was 0.98 and the normalized growth [9] was 0.987. The normalized growth [10] was 0.99, the normalized growth [11] was 0.938 and the normalized growth [12] was 0.985. For the same compound, the normalized growth [13] was 0.987, the normalized growth [14] was 0.983 and the normalized growth [15] was 0.961. The normalized growth [16] was 0.906, the normalized growth [17] was 0.948 and the normalized growth [18] was 0.988. It also gave a normalized growth [19] of 0.988, a normalized growth [20] of 0.987 and a normalized growth [21] of 0.973. For the same compound, the normalized growth [22] was 0.98, the normalized growth [23] was 0.947 and the normalized growth [24] was 1.04. For the same compound, the normalized growth [25] was 0.945, the normalized growth [26] was 1.07 and the normalized growth [27] was 1.06. It also gave a normalized growth [28] of 1.01, a normalized growth [29] of 0.957 and a normalized growth [30] of 0.965. It also gave a normalized growth [31] of 1.02, a normalized growth [32] of 0.944 and a normalized growth [33] of 0.943. For the same compound, the normalized growth [34] was 0.98, the normalized growth [35] was 0.913 and the normalized growth [36] was 1.03. It also gave a normalized growth [37] of 0.949, a normalized growth [38] of 0.964 and a normalized growth [39] of 0.945. The normalized growth [40] was 0.984, the normalized growth [41] was 1.02 and the normalized growth [42] was 1.05. For the same compound, the normalized growth [43] was 0.975, the normalized growth [44] was 0.942 and the normalized growth [45] was 0.944. The normalized growth [46] was 0.976, the normalized growth [47] was 0.979 and the normalized growth [48] was 0.983. For the same compound, the normalized growth [49] was 0.993, the normalized growth [50] was 0.948 and the normalized growth [51] was 0.991. It also gave a normalized growth [52] of 1.05, a normalized growth [53] of 0.997 and a normalized growth [54] of 0.982. For the same compound, the normalized growth [55] was 0.995, the normalized growth [56] was 0.994 and the normalized growth [57] was 0.931. The normalized growth [58] was 0.958, the normalized growth [59] was 0.982 and the normalized growth [60] was 1.05. It also gave a normalized growth [61] of 0.99, a normalized growth [62] of 0.947 and a normalized growth [63] of 0.924. It also gave a normalized growth [64] of 0.928, a normalized growth [65] of 0.989 and a normalized growth [66] of 1.04. The normalized growth [67] was 0.986, the normalized growth [68] was 0.978 and the normalized growth [69] was 0.979. The normalized growth [70] was 0.98 and the normalized growth [71] was 0.984.

`O=C1Nc2ccccc2/C1=C\c1cccc2ccccc12` gave a normalized growth [1] of 0.97, a normalized growth [2] of 0.955 and a normalized growth [3] of 0.971. It also gave a normalized growth [4] of 0.97, a normalized growth [5] of 0.977 and a normalized growth [6] of 0.963. The normalized growth [7] was 0.972, the normalized growth [8] was 0.985 and the normalized growth [9] was 0.969. For the same compound, the normalized growth [10] was 0.965, the normalized growth [11] was 0.815 and the normalized growth [12] was 0.976. The normalized growth [13] was 0.982, the normalized growth [14] was 0.96 and the normalized growth [15] was 0.773. For the same compound, the normalized growth [16] was 0.777, the normalized growth [17] was 0.809 and the normalized growth [18] was 0.98. For the same compound, the normalized growth [19] was 0.964, the normalized growth [20] was 0.972 and the normalized growth [21] was 0.904. For the same compound, the normalized growth [22] was 0.972, the normalized growth [23] was 0.792 and the normalized growth [24] was 0.807. The normalized growth [25] was 0.708, the normalized growth [26] was 0.663 (active) and the normalized growth [27] was 0.73. It also gave a normalized growth [28] of 0.741, a normalized growth [29] of 0.668 and a normalized growth [30] of 0.968. For the same compound, the normalized growth [31] was 0.718, the normalized growth [32] was 0.914 and the normalized growth [33] was 0.796. It also gave a normalized growth [34] of 0.966, a normalized growth [35] of 0.738 and a normalized growth [36] of 0.798. The normalized growth [37] was 0.886, the normalized growth [38] was 0.855 and the normalized growth [39] was 0.816. For the same compound, the normalized growth [40] was 0.968, the normalized growth [41] was 0.857 and the normalized growth [42] was 0.667 (active). For the same compound, the normalized growth [43] was 0.803, the normalized growth [44] was 0.727 and the normalized growth [45] was 0.803. It also gave a normalized growth [46] of 0.957, a normalized growth [47] of 0.862 and a normalized growth [48] of 0.963. For the same compound, the normalized growth [49] was 0.964, the normalized growth [50] was 0.784 and the normalized growth [51] was 0.96. The normalized growth [52] was 0.784, the normalized growth [53] was 0.958 and the normalized growth [54] was 0.971. The normalized growth [55] was 0.752, the normalized growth [56] was 0.973 and the normalized growth [57] was 0.808. It also gave a normalized growth [58] of 0.867, a normalized growth [59] of 0.885 and a normalized growth [60] of 0.807. The normalized growth [61] was 0.966, the normalized growth [62] was 0.738 and the normalized growth [63] was 0.78. For the same compound, the normalized growth [64] was 0.699, the normalized growth [65] was 0.967 and the normalized growth [66] was 0.694 (active). It also gave a normalized growth [67] of 0.972, a normalized growth [68] of 0.959 and a normalized growth [69] of 0.949. The normalized growth [70] was 0.953 and the normalized growth [71] was 0.965.

From PubChem BioAssay AID1159580 (chemical genetic matrix, 2015)
